Compound activity (PubChem)
Only some compounds are listed: those with a hit (about 10% of all), similar ones and a draw of the others.
HEK293 tox – kills HEK 293 cells; HEK 293 viability, ATP luminescence (CellTiter-Glo), 48-72 h; Potency, µM (series often up to 115 µM), without a hit: at the highest dose activity change, negative = cytotoxicity, usual class: inhibitors; hit rate 6.6% among 94,000; AID 1345083; further: on the % scale 0 is the no-effect control and ±100 the full control effect; nearly all actives have a fitted effect of over 60% in size
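HEK 293 cells at 250 cells/well were exposed to compounds by pintool transfer for 48 or 72 hr at 37 degree Celsius, 5% CO2. Viability was read as ATP-coupled luminescence with CellTiter-Glo after 10 min at room temperature.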
Luciferase inh – blocks purified firefly luciferase enzyme activity; purified P. pyralis luciferase, luminescence, biochemical; Potency, µM (highest dose often 115 µM), usual class: inhibitors; P08659; hit rate 2.5% among 76,000; AID 1347043; further: on the % scale 0 is the no-effect control and ±100 the full control effect; nearly all actives have a fitted effect of over 65% in size
Target sequence (P08659 whole entry, looked up): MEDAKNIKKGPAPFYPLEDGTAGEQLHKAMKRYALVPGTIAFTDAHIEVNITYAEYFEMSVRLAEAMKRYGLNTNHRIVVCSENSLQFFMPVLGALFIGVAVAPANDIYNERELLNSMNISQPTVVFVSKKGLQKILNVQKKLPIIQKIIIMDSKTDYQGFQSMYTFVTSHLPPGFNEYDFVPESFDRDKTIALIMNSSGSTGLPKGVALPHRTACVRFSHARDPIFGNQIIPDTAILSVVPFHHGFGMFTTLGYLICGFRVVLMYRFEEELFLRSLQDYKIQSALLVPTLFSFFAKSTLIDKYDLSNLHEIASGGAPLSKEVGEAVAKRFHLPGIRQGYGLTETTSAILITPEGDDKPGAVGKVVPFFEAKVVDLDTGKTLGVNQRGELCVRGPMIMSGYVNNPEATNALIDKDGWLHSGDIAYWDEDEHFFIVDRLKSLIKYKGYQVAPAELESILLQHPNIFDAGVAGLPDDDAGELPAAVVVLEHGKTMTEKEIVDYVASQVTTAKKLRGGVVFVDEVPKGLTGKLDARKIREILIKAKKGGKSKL
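Biochemical qHTS: compound (6-point titration) added to 10uM D-luciferin plus 10uM ATP in Tris acetate pH 7.5 buffer with Mg, Tween-20 and BSA, then purified enzyme at 10nM; light output imaged.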
GPT2 inh – inhibitors of human GPT2 alanine aminotransferase; Q8TD30; Recombinant GPT2, coupled pyruvate oxidase/HRP Amplex Red fluorescence; Potency, µM (highest dose often 57.7 µM), inactives show at the highest dose activity change, negative = inhibition, hits mostly inhibitors; hit rate 0.25% among 100,000; further: on the % scale 0 is the no-effect control and ±100 the full control effect; nearly all actives have a fitted effect of over 60% in size
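Recombinant GPT2 (10ng/uL) with 250uM a-KG and 2mM L-alanine, 30 min at room temperature, in HEPES pH 7.5 buffer. Pyruvate detected by pyruvate oxidase/HRP/Amplex Red fluorescence after 30 min in the dark; AOA (50uM) as positive control.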
NPR1 antag – human Npr1 receptor antagonism; HEK293 hNpr1 GloSensor cGMP, ANP-stimulated luminescence; Potency, µM (top dose mostly 46.3 µM), without a hit: at the highest dose activity change, negative = inhibition, usual class: inhibitors; hit rate 1.6% among 76,000; AID 1347048; calls by dose curve; further: on the % scale 0 is the no-effect control and ±100 the full control effect; nearly all actives have a fitted effect of over 60% in size
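HEK293 cells stably expressing human Npr1 and cGMP GloSensor pGS-40F, loaded 2 h with 2% GloSensor reagent, given compound 30 min at room temperature. Luminescence read before and 20 min after 0.1 nM hNppA.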
NIH3T3 tox – kills NIH 3T3 cells; NIH 3T3 viability, CellTiter-Glo ATP luminescence, 48-72 h; Potency, µM (top dose mostly 96.7 µM), inactives show at the top dose activity change, negative = cytotoxicity, most hits filed as inhibitors; hit rate 4.3% among 94,000; AID 1345082; further: on the % scale 0 is the no-effect control and ±100 the full control effect; nearly all actives have a fitted effect of over 55% in size
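ATP-dependent luminescence (CellTiter-Glo) served as the viability signal for NIH 3T3 cells treated with compound for 48 or 72 hr at 37 °C.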
NPR1 antag cnf – hNpr1 antagonism, confirmation assay. hit rate 76% among 1,400. HEK293 hNpr1 cGMP GloSensor luminescence, ANP-stimulated. shares compounds with NPR1 antag. Potency, µM (titrated, usually from 57.6 µM), without a hit: at the top dose activity change, negative = inhibition, most hits filed as inhibitors. AID 1347044; calls by dose curve; further: nearly all actives have a fitted effect of over 70% in size
Npr2 selectivity – hNpr2 antagonism, selectivity versus Npr1; HEK293 hNpr2 GloSensor cGMP luminescence, CNP-stimulated; AID 1347046; Potency, µM (doses to about 57.6 µM), for inactives: top-dose activity change, negative = inhibition, most hits filed as inhibitors; shares compounds with NPR1 antag; hit rate 67% among 1,400; calls by dose curve; further: nearly all actives have a fitted effect of over 70% in size
FLuc counter – inhibits firefly luciferase, false Npr1 antagonist flag; shares compounds with NPR1 antag; hit rate 0.7% among 1,400; Potency, µM (doses to about 57.6 µM), for the others: at the top dose activity change, negative = inhibition, actives largely listed as inhibitors; AID 1347047; purified FLuc enzyme, luminescence, Km substrate; further: 0% is about no effect
GloSensor cGMP – control cell line activity, Npr1 antagonist counter-screen | shares compounds with NPR1 antag | HEK293 GloSensor cGMP, SNP-stimulated, luminescence | Potency, µM (top dose mostly 57.6 µM), for inactives: at the top dose activity change, negative = inhibition, hits mostly inhibitors | hit rate 69% among 1,400 | AID 1347051; calls by dose curve; further: on the % scale 0 is the no-effect control and ±100 the full control effect; nearly all actives have a fitted effect of over 70% in size
* hit, by the source's call; i = inactive; u = inconclusive; x = no result given; [ ] = dose if it differs, or a comment. Unless noted, the call rests on the fitted dose curve; in most records, active means well fitted curve in the direction sought with a large enough effect; inconclusive means small, poorly fitted or top-dose-only effect, or another doubt; inactive means no such curve, though single readings can be large; an effect the other way counts as inactive or inconclusive. Potency means the concentration at half of the fitted maximal effect.

SMILES	HEK293 tox	Luciferase inh	GPT2 inh	NPR1 antag	NIH3T3 tox	NPR1 antag cnf	Npr2 selectivity	FLuc counter	GloSensor cGMP
CCn1cc(-c2ccc(C)cc2)cc1C(=O)N1CCN(c2ccccn2)CC1	32µM*	i	u	14µM*	35µM*	19µM*	19µM*	-2%	15µM*
Cc1ccccc1-c1cnc2[nH]cc(CC(=O)NC3CC3)c2c1	u	i	-4%[88.5 µM]	14µM*	u	13µM*	18µM*	13%[86.2 µM]	13µM*
CC(C)c1ccc(NC(=O)N[C@H]2CO[C@H]3[C@@H]2OC[C@H]3OC(=O)Nc2ccc(Oc3ccccc3)cc2)cc1	u	i	-7%	u	u	19µM*	19µM*	0%	19µM*
FC(F)(F)c1ccc(O[C@H]2COCCN(c3nc4ccccc4o3)C2)nc1	100µM*	i	3%[88.5 µM]	35µM*	u	40µM*	35µM*	0%[86.2 µM]	35µM*
Cc1nn(C)cc1C(C)NC(=O)CN1CCCc2nc(-c3ccccc3)ncc2C1=O (stereo unspecified)	u	i	i	u	-25%	u	-29%	3%	-20%
Cc1cc(C(=O)Nc2cccc(-c3nnc4n3CCCC4)c2)n[nH]1	-11%	i	i	u	-13%	u	u	-16%	u
COc1ccc(CN2Cc3[nH]cnc3C[C@H]2C(=O)NCc2ccccc2)c2ccccc12	89µM*	i	u	u	u	u	u	0%[86.2 µM]	-23%[86.2 µM]
O=C1Nc2ccccc2CN(CC2CCCCC2)C12CCNCC2	35µM*	x	-10%	x	u	19µM*	6.1µM*	3%	-21%
COc1cccc(N2CCN(c3nc(C(=O)NCc4ccccc4F)cs3)CC2)c1	45µM*	i	u	13µM*	u	27µM*	u	-3%	u
COCCOC1CN(C2CCN(C(=O)CC3CCN(C(C)=O)CC3)CC2)C12CCCCC2 (stereo unspecified)	-11%	i	-2%	-4%	-14%	x	x	x	x
O=C(NCc1ccccn1)C1c2ccccc2CC(=O)N1Cc1ccccc1 (stereo unspecified)	-24%	i	i	-3%	u	x	x	x	x
O=C(CN1CCCCCC1)N1CC(Oc2ccc(-c3noc(-c4ccccc4)n3)cc2)C1	u	u	2%	-12%	u	x	x	x	x
O=C(NCCc1ccccc1)C1CCc2ncc(-c3ccsc3)n2C1 (stereo unspecified)	u	i	-22%	u	u	u	-25%	3%	-29%
CC1Oc2ccc(NC(=O)Cc3ccccc3)cc2CN(Cc2ccc(Cl)cc2)C1=O (stereo unspecified)	u	i	-1%	11µM*	u	22µM*	19µM*	4%	17µM*
COc1ccccc1OCCNC(=O)C1CCc2ncc(-c3ccc(F)cc3)n2C1 (stereo unspecified)	u	i	i	u	-22%	19µM*	19µM*	0%	-16%
O=C(C[C@@H]1CCNC[C@@H]1Cc1cc(-c2ccccc2)on1)N1CCOCC1	-1%[172 µM]	i	i	1%[70.6 µM]	-1%[174 µM]	x	x	x	x
Cc1noc2c(NC(C)C)cc(-c3ccccc3)nc12	u	i	1%[88.5 µM]	1%[70.6 µM]	u	x	x	x	x
Cc1nn2c(c1-c1ccccc1-c1ccccc1)N(Cc1ccc(O)cc1)CCC2	7.9µM*	i	-7%[88.5 µM]	3.5µM*	8.9µM*	2.8µM*	5µM*	2%[86.2 µM]	3.5µM*
O=C(c1cc(Cl)ccc1F)N1CCN(C(=O)c2nnn3c2COC(c2ccccc2)C3)CC1 (stereo unspecified)	u	i	3%	u	-27%	24µM*	u	0%	u
COc1ccc(NC(=O)c2ccc3c(c2)NC(C)(CNc2ccccc2)CO3)cn1 (stereo unspecified)	45µM*	i	-5%[88.5 µM]	35µM*	u	40µM*	u	-27%[86.2 µM]	u
CCN1C(=O)CCN(S(=O)(=O)c2cccc(F)c2)CC12CCOCC2	4%	i	-8%	1%	2%	x	x	x	x
O=C1Cc2c(-c3ccccc3Oc3ccccc3)n[nH]c2CN1Cc1ccccn1	u	i	-11%[88.5 µM]	-5%[70.6 µM]	u	x	x	x	x
CCCCOc1ccc(C(=O)N2CCC(Cc3nc(-c4cnccn4)no3)CC2)cc1	u	i	i	u	u	u	u	3%	u
CCn1cc(C(=O)N2CCOc3c(O)cc(-c4ccccc4C)cc3C2)cn1	u	i	2%[11.5 µM]	-12%	u	x	x	x	x
Cc1nc(-c2ccc(OC3CCN(C(=O)NC4CCCCC4)C3)cc2)no1 (stereo unspecified)	u	i	i	-4%	u	x	x	x	x
SMILES	HEK293 tox	Luciferase inh	GPT2 inh	NPR1 antag	NIH3T3 tox	NPR1 antag cnf	Npr2 selectivity	FLuc counter	GloSensor cGMP
CCCNC(=O)N1CCCOCCNC(=O)[C@@H]2CCC[C@@H]21	i	i	2%	0%	-9%	x	x	x	x
CC1=C[C@@H](CN(C)Cc2cccnc2)[C@H](C(C)C)C[C@H]1Cc1nnc(-c2ccc([N+](=O)[O-])cc2)o1	22µM*	i	i	20µM*	16µM*	15µM*	17µM*	1%	12µM*
COc1ccc(N2C(=O)CSC23CCN(C(=O)NCc2ccccc2)CC3)cc1	u	i	i	4%	-16%	x	x	x	x
COC(=O)[C@@H]1Cc2c([nH]c3ccccc23)[C@H]2C[C@@H](NCCCn3ccnc3)C[C@@H](c3ccccc3F)N21	u	i	i	-25%	7.1µM*	-24%	-29%	-11%	-7%
Cc1ccc(C(=O)N2CCCC3(CN[S+](=O)([O-])c4cnccc4N3)C2)cc1 (stereo unspecified)	i	x	x	x	i	x	x	x	x
COc1ccc(C2Cn3nnc(-c4nc(C(C)(C)C)no4)c3CO2)cc1 (stereo unspecified)	u	i	u	u	u	22µM*	u	0%	-18%
CC(CCc1ccco1)NC(=O)CN1CCCc2nc(-c3ccccc3)ncc2C1=O (stereo unspecified)	u	i	i	u	u	u	u	2%	u
